Reference: PubChem BioAssay
Records with an inconclusive call do not appear. For some assays here: Potency and affinity values are given separately. Calls of active or inactive are those of the source. Unless noted, no stated cut-off is given here; in the data, active means inhibition above about 80%; inactive means the rest.

Tests used:
[1] = galactose survival enhancers in mitochondrial complex I cybrids – cell-based, galactose medium, ATP luminescence, primary screen (AID 1645843;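 active means z-score of at least 1.8 in each of two replicates, scored against plate mean and spread of sample wells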;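 further: positive z means more ATP and so rescue of galactose-driven cybrid death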); conditions: complex I mutant cybrid cells, 72 h, stronger effect = higher value
[2] = blockers of polyQ-driven CASP3 activation – cell-based (AID 1583); conditions: polyglutamine-induced caspase-3 activation, cell assay; stronger effect = higher value;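 tested at 10 µM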
[3] = yeast 75Q aggregation reduction – 75Q-TubU reporter (AID 1593); conditions: Yeast 75Q polyglutamine aggregation reporter
[4] = restoration of touch response, mutant HTT neurons – whole organism, C. elegans mechanosensory neurons, N-terminal huntingtin (AID 1599); conditions: C. elegans polyQ-huntingtin mechanosensory neurons, stronger effect = higher value
[5] = blockers of cytochrome c efflux from mitochondria – biochemical, purified mitochondria (AID 1603); conditions: stronger effect = lower value;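 further: mouse liver mitochondria challenged with calcium chloride; signal normalized to the plate average as 100%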
[6] = polyglutamine aggregate formation blockers (AID 1604); conditions: polyglutamine-induced protein aggregation inhibition assay; stronger effect = higher value; tested at 2.5 µM
[7] = glutamate transport activators, MN-1 cells, MN-1 cell line (AID 1612); conditions: MN-1 motor neuron cells, stronger effect = higher value;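 further: tested at 1 µM final; 0% = mean of DMSO vehicle wells on each plate; positive means more glutamate uptake than control and negative means less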
[8] = GFP-Q80 aggregate reduction, neuronal-like cells, cell-based, NGF-treated PC12, GFPQ80 (AID 1614); conditions: PC12 NGF-treated GFP-polyQ80 inclusion reduction;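 further: lower means fewer inclusions and 0 means no inclusions at all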
[9] = 75Q-TubH aggregate inhibition, S. cerevisiae, yeast (AID 1616); conditions: S. cerevisiae 75Q-TubH polyglutamine aggregation suppression; stronger effect = higher value
[10] = growth inhibition, single agent or in combination, cell-based, chromothripsis tumors, cisplatin or BGB combos (AID 1671449); conditions: LFS_MB_P medulloblastoma cells;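 further: cells exposed for 96 hours; 0% = vehicle DMSO and 100% = killing by high DMSO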
[11] = growth inhibition, single agent and combos, cell-based, chromothripsis tumors, cisplatin or BGB combos (AID 1671450); conditions: HDN33 neuroblastoma cells, stronger effect = higher value;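 further: cells exposed to compound for four days; 0% = vehicle DMSO and 100% = cell killing by high DMSO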
[12] = growth inhibition, single agents and combos, ICB984, cell-based, cisplatin or BGB combos, synergistic combos for chromothripsis tumors (AID 1671451; call rule not given here;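 further: cells exposed for 96 hours before readout; 0% = vehicle DMSO and 100% = killing by high DMSO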); conditions: ICB984 medulloblastoma cells, drug combinations, stronger effect = higher value
[13] = growth inhibition, single agents and combos, LFS_MB_1R, cell-based, cisplatin or BGB combos, synergistic combos for chromothripsis tumors (AID 1671452); conditions: LFS_MB_1R medulloblastoma cells, stronger effect = higher value;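 further: cells exposed for 96 hours before readout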
[14] = growth inhibition, single agents and combos, HTB85, cell-based, BGB or cisplatin IC20 combos, synergistic combos for chromothripsis tumors (AID 1671453); conditions: HTB85 osteosarcoma cells, drug combinations, stronger effect = higher value;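 further: cells exposed for 96 hours before readout; 0% = vehicle DMSO and 100% = high DMSO killing control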
[15] = growth inhibition, single agents and combos, CRL2098, cell-based, BGB or cisplatin IC20 combos, synergistic combos for chromothripsis tumors (AID 1671454); conditions: CRL2098 osteosarcoma cells, drug combinations, stronger effect = higher value;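 further: cells exposed for 96 h before readout; 0% = vehicle DMSO and 100% = killing by high DMSO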
[16] = growth inhibition, single agents and combos, HD-MB03, cell-based, BGB or cisplatin IC20 combos, synergistic combos for chromothripsis tumors (AID 1671455; in the data active means inhibition above about 83%;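 further: 0% = vehicle DMSO and 100% = high DMSO as cytotoxic control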); conditions: HD-MB03 medulloblastoma cells, stronger effect = higher value
[17] = growth inhibition, single agents and combos, UWB1.289, cell-based, BGB or cisplatin combos, synergistic combos for chromothripsis tumors (AID 1671456); conditions: UWB1.289 ovarian carcinoma cells, stronger effect = higher value;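 further: cells exposed to compound for four days; 0% = vehicle DMSO and 100% = killing by high DMSO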
[18] = growth inhibition, single agents and combos, LFS_MB_2R, cell-based, cisplatin combos, synergistic combos for chromothripsis tumors (AID 1671457); conditions: LFS_MB_2R medulloblastoma cells, stronger effect = higher value;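 further: cells exposed to compound for four days before readout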
[19] = growth inhibition, MDA-MB-436, cell-based, BGB or cisplatin combos, synergistic combos for chromothripsis tumors (AID 1671458; call rule not given here;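 further: cells exposed for 96 hours; 0% = vehicle DMSO and 100% = killing by high DMSO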); conditions: MDA-MB-436 breast carcinoma growth inhibition, drug combinations, stronger effect = higher value
[20] = UWB1.289_BRCA1 ovarian cancer growth, cell-based, BGB or cisplatin combinations (AID 1671459); conditions: UWB1.289 BRCA1 ovarian carcinoma, drug combinations, stronger effect = higher value
[21] = drug combination toxicity in non-malignant astrocytes – cell-based, BGB or cisplatin IC20 combos, cytotoxicity control for chromothriptic childhood tumor combination screen (AID 1671460); conditions: Human astrocytes, viability inhibition, drug combinations, at 0.5 µM, stronger effect = higher value;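 further: cells exposed to compounds for 96 hours before viability readout; 0% = vehicle and 100% = killing control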
[22] = BT084 cell growth, single and combined drugs, ICGC_MB145, cisplatin and BGB IC40 combos (AID 1671461); conditions: BT084 medulloblastoma cells, drug combinations, stronger effect = higher value;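 further: cells exposed to drugs for 96 hours; 0% = vehicle DMSO and 100% = high DMSO full killing control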
[23] = RCMB18 cell growth, single agent and combined, cisplatin and BGB IC40 combos (AID 1671462); conditions: RCMB18 medulloblastoma cells, stronger effect = higher value;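 further: cells exposed to compound for four days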
[24] = CRL1545 cell growth, single agent and combined, cisplatin and BGB IC20 combos (AID 1671464); conditions: CRL1545 osteosarcoma cells, stronger effect = higher value;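 further: cells exposed to compound for 96 hours before readout; 0% = vehicle DMSO and 100% = high DMSO killing control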
[25] = rescue of PC12 cells from polyQ htt toxicity – LDH release (AID 1610); conditions: PC12 mutant huntingtin toxicity, final LDH at 4 uM, stronger effect = lower value
[26] = measured here: combination with BGB IC40, at 0.05 µM
[27] = measured here: with BGB IC20 combination, at 0.5 µM
[28] = measured here: with cisplatin IC20 combination, at 0.5 µM
[29] = measured here: combination with cisplatin, at 0.5 µM
[30] = measured here: combination with cisplatin, at 5 µM

In the case of `CN1CCC(N(C)CCC2CCOCC2)CC1`, the z-score [1] was 0.38 (inactive).

Molecule `CN1CC[C@]23c4c5ccc(O)c4O[C@H]2[C@H](O)C=CC3[C@H]1C5` (some centres undefined) has an inhibition [2] of 2.86%, a score [3] of 1.09 and a rescue above control [4] of -1.93. The cytochrome c release ratio [5] was 1.03, the inhibition of aggregation [6] was 32% and the glutamate uptake change [7] was 6.58%. The inclusion score [8] was 2 and the aggregation suppression score [9] was 1.13.

`CCC1(c2ccccc2)C(=O)NC(=O)NC1=O` gave an inhibition [2] of -1.25%, a score [3] of 1.23 and a rescue above control [4] of 9.64. For the same molecule, the cytochrome c release ratio [5] was 0.88, the inhibition of aggregation [6] was 45.6% and the glutamate uptake change [7] was 11.7%. For the same molecule, the inclusion score [8] was 2, the aggregation suppression score [9] was 1.66 and the inhibition ([10]; at 0.5 µM, stronger effect = higher value) was 93.2% (active). For the same molecule, the inhibition ([10]; measured here: combination with BGB IC20, at 0.005 µM) was -28.1%, the inhibition ([10]; measured here: combination with BGB IC40, at 0.005 µM) was -59.2% and the inhibition [10, 26] was -45.6%. The inhibition ([10]; measured here: combination with cisplatin, at 0.5 µM, stronger effect = higher value) was 121%, the inhibition ([10]; measured here: combination with cisplatin, at 5 µM, stronger effect = higher value) was -2.25% and the inhibition ([11]; BGB combo, at 5 µM) was -9.62%. For the same molecule, the inhibition ([11]; at 0.5 µM) was -12.9% (inactive), the inhibition ([11]; cisplatin combo, at 5 µM) was -2.75% and the inhibition [11, 27] was -25.3%. The inhibition [11, 28] was -2.08%, the inhibition ([11]; single agent, at 5 µM) was 3.79% and the inhibition ([12]; BGB IC20 combo, at 0.005 µM) was -3.73%. For the same molecule, the inhibition ([12]; BGB IC40 combo, at 0.005 µM) was -9.29%, the inhibition ([12]; BGB IC40 combo, at 0.05 µM) was -3.16% and the inhibition ([12]; at 0.5 µM) was -22.9% (inactive). The inhibition ([12]; cisplatin combo, at 0.05 µM) was -8.4%, the inhibition ([12]; cisplatin combo, at 0.5 µM) was -26.1% and the inhibition ([12]; cisplatin combo, at 5 µM) was -13.3%. The inhibition ([12]; measured here: 5 uM single agent, at 5 µM) was -22.7%, the inhibition ([13]; at 0.5 µM) was -18.1% (inactive) and the inhibition [13, 26] was -31.8%. For the same molecule, the inhibition [13, 29] was -10.4%, the inhibition [13, 30] was 5.72% and the inhibition ([14]; at 0.5 µM) was -10.5% (inactive). The inhibition ([14]; measured here: with BGB IC20, at 0.5 µM) was -10.6%, the inhibition ([14]; measured here: with BGB IC20, at 5 µM) was 7.72% and the inhibition ([14]; measured here: with cisplatin IC20, at 0.5 µM) was -9.45%. The inhibition ([14]; measured here: with cisplatin IC20, at 5 µM) was 10.2%, the inhibition ([14]; single agent, at 5 µM) was -5.59% and the inhibition ([15]; at 0.5 µM) was -52.1% (inactive). The inhibition ([15]; measured here: combination with BGB at IC20, at 0.5 µM) was -60.5%, the inhibition ([15]; measured here: combination with cisplatin at IC20, at 0.5 µM) was -54.7% and the inhibition ([16]; at 0.5 µM) was -4.07% (inactive). The inhibition ([16]; measured here: combo with BGB at IC20, at 0.5 µM) was 2.98%, the inhibition ([16]; measured here: combo with cisplatin at IC20, at 0.5 µM) was -10.5% and the inhibition ([17]; at 0.5 µM) was -5.54% (inactive). The inhibition ([17]; measured here: inhibition with BGB combination, at 0.05 µM) was -21.7%, the inhibition ([17]; measured here: inhibition with cisplatin combination, at 0.05 µM) was -12% and the inhibition ([18]; at 0.5 µM) was -20.1% (inactive). The inhibition [18, 29] was -6.12%, the inhibition [18, 30] was 0.169% and the inhibition ([19]; at 0.5 µM) was -2.75% (inactive). For the same molecule, the inhibition ([19]; measured here: BGB combination, at 0.5 µM) was -2.38%, the inhibition ([19]; measured here: BGB combination, at 5 µM) was 1.86% and the inhibition ([19]; measured here: cisplatin combination, at 0.5 µM) was -5.56%. The inhibition ([19]; measured here: cisplatin combination, at 5 µM) was -1.94%, the inhibition ([20]; BGB combination, concentration series, at 5 µM) was 22.9% and the inhibition ([20]; at 0.5 µM) was -1.68% (inactive). For the same molecule, the inhibition ([20]; cisplatin combination, concentration series, at 5 µM) was 16%, the inhibition [21] was 10.1% (inactive) and the inhibition ([21]; measured here: combo with BGB IC20) was 11.5%. The inhibition ([21]; measured here: combo with cisplatin IC20) was 13.6%, the inhibition ([22]; at 0.5 µM) was 3.01% (inactive) and the inhibition ([22]; cisplatin combination, at 0.5 µM) was 4.39%. For the same molecule, the inhibition ([22]; cisplatin combination, at 5 µM) was 0.177%, the inhibition ([22]; measured here: BGB IC40 combination 0.05 uM, at 0.05 µM) was -27.4% and the inhibition ([22]; single agent, at 5 µM) was 8.07%. The inhibition ([23]; at 0.5 µM) was 1.72% (inactive), the inhibition ([23]; cisplatin combo, at 5 µM) was 5.8% and the inhibition ([23]; measured here: BGB IC40 combination, at 0.05 µM) was -18.8%. For the same molecule, the inhibition [23, 29] was -11.9%, the inhibition ([23]; single agent, at 5 µM) was 10.7% and the inhibition ([24]; at 0.5 µM) was -19.2% (inactive). The inhibition [24, 27] was -11.8%, the inhibition [24, 28] was -24.8% and the inhibition ([24]; single agent, at 0.05 µM) was 8.97%. The inhibition ([24]; single agent, at 5 µM) was -18.2%.

Work on `CN1C(=O)CN=C(c2ccccc2F)c2cc([N+](=O)[O-])ccc21` yielded an inhibition [2] of 9.27%, a score [3] of 0.97 and a rescue above control [4] of -7.57. The cytochrome c release ratio [5] was 0.83, the inhibition of aggregation [6] was 22.4% and the glutamate uptake change [7] was -1.18%. The inclusion score [8] was 2 and the aggregation suppression score [9] was 0.965.

For `CNC(C)Cc1ccccc1` (centres undefined), the inhibition [2] was 4.94%, the score [3] was 1.26 and the rescue above control [4] was 3.06. It also gave a cytochrome c release ratio [5] of 0.97, an inhibition of aggregation [6] of -0.68% and a glutamate uptake change [7] of 6.37%. For the same molecule, the inclusion score [8] was 2 and the aggregation suppression score [9] was 1.49.

For `CC(N)Cc1ccccc1` (centres undefined), the inhibition [2] was 18%, the score [3] was 0.93 and the rescue above control [4] was -1.93. It also gave a cytochrome c release ratio [5] of 0.82, an inhibition of aggregation [6] of 10.2% and a glutamate uptake change [7] of 31.4%. For the same molecule, the inclusion score [8] was 2 and the aggregation suppression score [9] was 0.923.

In the case of `COC12CC[C@@]3(C[C@@H]1C(C)(O)C(C)(C)C)[C@H]1Cc4ccc(O)c5c4[C@@]3(CCN1CC1CC1)[C@H]2O5` (some centres undefined), the inhibition [2] was 26.4%, the score [3] was 1.52 and the rescue above control [4] was 5.39. It also gave a cytochrome c release ratio [5] of 1.25, an inhibition of aggregation [6] of -0.68% and a normalised LDH release [25] of 1.01. The glutamate uptake change [7] was -3.06% and the aggregation suppression score [9] was 1.02.

Molecule `CNC(C)C(=O)c1ccccc1` (centres undefined) has an inhibition [2] of -15.1%, a score [3] of 1.02 and a rescue above control [4] of -6.75. It also gave a cytochrome c release ratio [5] of 1.05, an inhibition of aggregation [6] of 49.7% and a glutamate uptake change [7] of -3.86%. It also gave an inclusion score [8] of 2 and an aggregation suppression score [9] of 1.11.

Molecule `COC(=O)C1C(OC(=O)c2ccccc2)CC2CCC1N2C` (centres undefined) has an inhibition [2] of -2.13%, a score [3] of 1.1 and a rescue above control [4] of -9. The cytochrome c release ratio [5] was 0.85, the inhibition of aggregation [6] was 32% and the glutamate uptake change [7] was -26.1%. The inclusion score [8] was 2 and the aggregation suppression score [9] was 1.26.

With `CC1CC[C@@]2(NC1)OC1CC3C4CC=C5CC(O)CCC5(C)C4CCC3(C)C1[C@@H]2C` (some centres undefined) the inhibition [2] was 0.23%, the score [3] was 1.05 and the rescue above control [4] was -8.79. It also gave a cytochrome c release ratio [5] of 1.04, an inhibition of aggregation [6] of 64.7% and a glutamate uptake change [7] of -2.74%. The inclusion score [8] was 2 and the aggregation suppression score [9] was 0.556.

With `CNC1(c2ccccc2Cl)CCCCC1=O` (centres undefined) the inhibition [2] was 12.3%, the score [3] was 1.43 and the rescue above control [4] was -2.24. The cytochrome c release ratio [5] was 1.27, the inhibition of aggregation [6] was 3.17% and the glutamate uptake change [7] was -3.45%. It also gave an inclusion score [8] of 2 and an aggregation suppression score [9] of 1.36.
